# This is a sample that favours compounds with a hit; in the whole collection about 1.7% have one here.
# FGF22 binding – binders of human FGF22 protein, primary screen, FGF22 synaptogenesis inhibitor project, biophysical, thermal shift, single point | Fibroblast growth factor 22 (Homo sapiens), Q9HCT0 | recombinant FGF22 thermal shift, SYPRO orange fluorescence; percent of sucrose octasulfate shift, DMSO zero | activity (Tm shift, normalised), % at 9.99 µM | actives 1.5% (n = 340,000) | AID 651658, 2012;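 active = mean Tm shift, scaled 0 neutral to 100 positive control, at about 1.3% or above, every replicate too, limit read from the data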
# Target sequence (Q9HCT0 whole entry, looked up): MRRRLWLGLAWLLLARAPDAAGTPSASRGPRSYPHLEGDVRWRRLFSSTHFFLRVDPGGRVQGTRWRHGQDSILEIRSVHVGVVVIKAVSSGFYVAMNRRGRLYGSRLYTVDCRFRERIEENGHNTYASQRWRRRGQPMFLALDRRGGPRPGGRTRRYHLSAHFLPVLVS
# F508del corr – F508del CFTR correction, initial screen, CFBE line, single point | CFBE cells, YFP halide quenching; stimulated with forskolin plus potentiator P3; % fluorescence drop versus neutral controls | activity (quench increase), % at 7.58 µM | actives 0.36% (n = 350,000) | AID 720511, 2013;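 active = mean added fluorescence quench of at least 8% versus neutral control, with both replicates also reaching 8%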;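 note: cells transiently co-express mutant CFTR-F508del with the halide-sensitive YFP; corrector assay measuring rescue of mutant channel to the surface after 24 h compound exposure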
# Vif imaging – HIV Vif self-association inhibitors, primary screen, imaging, HEK293T, single point; HEK293T cells, Vif self-association by quenched fluorescence, 24 h; inhibition, % at 7.49 µM; actives 0.35% (n = 340,000); AID 602346, 2012; in the data active = inhibition above about 50%, passing the limit was not always enough
# Active calls of the source: *; ? = inconclusive; nt = not tested or not shown.
SMILES,FGF22 binding,F508del corr,Vif imaging
COc1ccccc1N1CCN(/N=C/c2cc(OC)c(O)c(OC)c2)CC1,0,nt,18
COCCC(=O)N1CCCC(C(=O)c2ccc3c4c(cccc24)CC3)C1 (stereo not drawn),0,1,nt
Cc1ccc(S(=O)(=O)Nc2ccc3c(c2)C(=O)N([C@@H](C)CO)C[C@H](C)[C@H](CN(C)C(=O)Nc2ccc4c(c2)OCO4)O3)cc1,nt,5,nt
CC(C)Cn1c(-c2cc(Br)ccc2F)nc2c1c(=O)[nH]c(=O)n2CC(C)C,2.3*,-1,0
COc1ccc(OC)c(C(=O)Cn2nnc(-c3ccc(N4CCOCC4)cc3)n2)c1,0,10*,-2
O=C(Nc1ccc(F)cc1)N[C@H]1CC[C@H](CCn2cc(-c3ccccc3F)nn2)O[C@@H]1CO,1,1,nt
Cc1ccc(S(=O)(=O)Nc2cccc3c2O[C@H](CN(C)C(=O)NC2CCCCC2)[C@@H](C)CN([C@@H](C)CO)C3=O)cc1,0,-1,nt
Cn1nnnc1SCC(=O)Nc1ncc(C(F)(F)F)cc1Cl,43*,-1,-9
O=C(N/N=C/c1c[nH]c2ccccc12)C1CC1(c1ccccc1)c1ccccc1 (stereo not drawn),nt,nt,-4
CC(=O)c1ccc2c(c1)N(CCCN(C)C)c1ccccc1S2,0,-16,-16
Cc1cc(Oc2ccc(=O)n(C)n2)nc(SCC(N)=O)n1,0,-2,-5
COc1cccc(/C=C(/C(=O)OCC(=O)NCC2CCCO2)c2ccccc2)c1 (stereo not drawn),43*,-1,-4
C[C@@H]1CCCCO[C@@H](CN(C)C(=O)Cc2ccccc2)[C@@H](C)CN([C@H](C)CO)C(=O)c2cc(NC(=O)CCCN(C)C)ccc2O1,0,-3,nt
C[C@H](CO)N1C[C@H](C)[C@@H](CN(C)S(=O)(=O)c2cn(C)cn2)Oc2c(NC(=O)NC3CCCCC3)cccc2C1=O,0,0,nt
COc1ccc(NC(=O)COC(=O)/C=C/c2ccccc2[N+](=O)[O-])cc1,nt,nt,-4
CCn1c(SCC(=O)N/N=C/c2ccc(O)c(OC)c2)nc2ccccc21,0,8.3*,nt
NC(=O)c1ccccc1NC(=O)CN1CCCCCC1,0,1,-3
C[C@H](CO)N1C[C@H](C)[C@H](CN(C)Cc2ccccn2)Oc2ncc(C#CCN(C)C)cc2C1=O,0,-1,nt
COCC#Cc1ccc([C@H]2[C@@H](CO)N3C(=O)CN(C(=O)c4cccnc4)C[C@H]23)cc1,nt,1,nt
Cc1ccc(S(=O)(=O)N(C)C[C@H]2Oc3ccc(NC(=O)NC(C)C)cc3C(=O)N([C@H](C)CO)C[C@H]2C)cc1,0,1,nt
Cc1csc(Nc2ccccc2)[n+]1C,0,1,12
C[C@@H]1CN([C@H](C)CO)C(=O)c2cc(C#CCN(C)C)cnc2O[C@@H]1CN(C)S(C)(=O)=O,0,0,nt
Cn1nnnc1SCC(=O)NNC(=O)c1ccc(F)cc1,42,-4,1
CCOc1cc(C(=O)OC(C)C(=O)Nc2ccccc2OC)ccc1OCC(=O)N1CCOCC1 (stereo not drawn),0,-1,0
O=C(OCc1nc2ccccc2s1)c1ccccc1O,0,-7,8
SMILES,FGF22 binding,F508del corr,Vif imaging
Cc1cc(NC(=O)c2ccc(N3C(=O)CCC3=O)cc2)no1,nt,nt,14
Cc1cc(C)n2cc(CSc3nncn3C)nc2n1,43*,nt,-2
O=C(O)c1c2cc(Br)ccc2nc2[nH]c(=O)[nH]c(=O)c12,43*,-3,20
O=C(CSc1ccccc1)NCCCN1CCOCC1,nt,nt,1
Cc1ccccc1CC1(CO)CCCN(Cc2c(C)nn(C)c2Cl)C1 (stereo not drawn),44*,0,4
CN(C)C(=O)c1cccc(-c2ccc([C@@H]3[C@@H](C#N)N(C(=O)C4CCCCC4)[C@H]3CO)cc2)c1,0,-1,nt
Cc1ccc(S(=O)(=O)N2CCN(C(=O)CC(C)C)CC2)cc1,0,-1,4
CCOC(=O)C1(Cc2cccc(Cl)c2)CCCN(C(=O)C2CC2)C1 (stereo not drawn),43*,1,nt
CCCCNc1cc(C(=O)O)cc(S(N)(=O)=O)c1Oc1ccccc1,0,8.6*,4
CO[C@H]1CN(C)C(=O)c2cc(NS(=O)(=O)Cc3ccccc3)ccc2OC[C@H](C)NC[C@H]1C,0,5,nt
COc1ccc(CC(=O)Nc2cc(S(=O)(=O)N3CCOCC3)ccc2N2CCCC2)cc1,43*,2,6
O=C(CCN1C(=O)c2cccc3cccc(c23)C1=O)Nc1ccccc1,43*,4,-6
CCCCn1c(-c2ccncc2)nc2c1c(=O)[nH]c(=O)n2CC(C)C,nt,nt,57*
C[C@@H]1CN([C@H](C)CO)C(=O)c2cc(NC(=O)c3ccncc3)ccc2O[C@@H](C)CCCCO[C@@H]1CN(C)C(=O)C1CCCCC1,0,0,nt
O=C(/C=C\Nc1ccc2c(c1)OCO2)c1cccs1,0,-4,66*
CC=Cc1ccc2n(c1=O)C[C@@H]1[C@@H](CO)[C@H](C(=O)NCC)[C@H]2N1C(=O)c1ccc(F)cc1 (mixture of isomers),0,-6,nt
[O-]/[N+](=C\c1ccccc1)[C@@H]1CCCC[C@@H]1/[N+]([O-])=C/c1ccccc1,nt,nt,-6
COCC(=O)N1CC[C@@H]2[C@H]1c1cc(-c3cccc(OC)c3)ccc1N(C)[C@@H]2CO,0,1,nt
C[C@H](CO)N1C[C@H](C)[C@H](CN(C)C(=O)c2ccc(F)cc2)Oc2cc(C3=CCCCC3)ccc2S1(=O)=O,0,1,nt
O=C(NCCc1ccccc1)C1CCN(C(=O)Nc2ccccc2)CC1,0,-3,-10
CCCCNC(=O)c1onc(CSc2ccccc2)c1C(=O)O,0,-3,2
O=C(C[C@@H]1C=C[C@@H](NC(=O)Cc2ccccn2)[C@H](CO)O1)NCCc1ccncc1,0,-1,nt
COCc1cc(C)nc(SCc2nc3ccccc3c(=O)[nH]2)c1C#N,43*,0,10
COc1ccc(C(=O)c2cc(OC)c(OC)c(OC)c2)cc1OC,0,13*,?
O=C1CCC(=O)N1N1C(=O)C2C3c4ccccc4C(c4ccccc43)C2C1=O (stereo not drawn),43*,1,-1
SMILES,FGF22 binding,F508del corr,Vif imaging
CC(=O)NC(=S)Nc1ccc(NC(=S)NC(=O)/C=C/c2ccco2)cc1,0,14*,3
COc1ccc(S(=O)(=O)N(C)C[C@H]2Oc3ccc(NC(=O)NC(C)C)cc3CC(=O)N([C@@H](C)CO)C[C@@H]2C)cc1,0,2,nt
COc1ccc(NC(=O)c2nc(C)c(C3(C)CC(c4ccccc4)=NO3)s2)cc1 (stereo not drawn),0,14*,-1
Cc1noc(C)c1S(=O)(=O)Nc1ccc2c(c1)C(=O)N([C@H](C)CO)C[C@@H](C)[C@H](CN(C)S(=O)(=O)c1c(C)noc1C)OCCCC[C@@H](C)O2,0,-1,nt
CCCC#Cc1cnc2c(c1)C(=O)N([C@H](C)CO)C[C@H](C)[C@H](CN(C)C(=O)CCN1CCCCC1)O2,0,-2,nt
COCc1[nH]nc2c1C(c1ccc(F)cc1)N(c1ccccc1)C2=O (stereo not drawn),42,1,nt
CCOc1ccc2nc(N3C(=O)CNC3=S)sc2c1,0,0,4

# Compound activity from PubChem.
